How the values were obtained:
[1] = molecular target: Protein kinase C gamma type (Homo sapiens) (UniProt P05129); details: at 1 µM;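 also: each value is an averaged percent inhibition of the enzyme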
[2] = molecular target: T1, Protein kinase C iota type (Homo sapiens) (UniProt P41743); details: at 0.1 µM
T1 sequence (whole entry): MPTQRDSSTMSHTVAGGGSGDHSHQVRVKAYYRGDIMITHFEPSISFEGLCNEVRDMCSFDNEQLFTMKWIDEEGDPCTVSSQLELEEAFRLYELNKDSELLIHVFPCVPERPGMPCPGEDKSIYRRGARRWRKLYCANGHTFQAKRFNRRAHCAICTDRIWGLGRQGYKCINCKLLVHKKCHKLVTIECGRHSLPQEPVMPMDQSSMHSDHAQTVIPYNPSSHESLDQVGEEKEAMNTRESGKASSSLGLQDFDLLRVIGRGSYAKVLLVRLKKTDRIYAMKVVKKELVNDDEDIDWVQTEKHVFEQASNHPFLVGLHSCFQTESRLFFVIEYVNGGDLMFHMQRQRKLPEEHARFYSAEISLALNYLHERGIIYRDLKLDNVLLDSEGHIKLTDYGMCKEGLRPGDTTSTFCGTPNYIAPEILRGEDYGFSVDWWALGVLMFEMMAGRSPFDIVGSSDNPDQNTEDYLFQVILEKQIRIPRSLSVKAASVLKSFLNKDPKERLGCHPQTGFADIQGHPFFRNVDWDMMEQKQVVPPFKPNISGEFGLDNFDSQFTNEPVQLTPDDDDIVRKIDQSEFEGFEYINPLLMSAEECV

[3] = molecular target: T1, Protein kinase C iota type (Homo sapiens); details: at 1 µM
[4] = molecular target: Protein kinase C theta type (Homo sapiens) (UniProt Q04759); details: at 0.1 µM
Protein kinase C theta type (Homo sapiens), sequence (Q04759 whole entry, looked up): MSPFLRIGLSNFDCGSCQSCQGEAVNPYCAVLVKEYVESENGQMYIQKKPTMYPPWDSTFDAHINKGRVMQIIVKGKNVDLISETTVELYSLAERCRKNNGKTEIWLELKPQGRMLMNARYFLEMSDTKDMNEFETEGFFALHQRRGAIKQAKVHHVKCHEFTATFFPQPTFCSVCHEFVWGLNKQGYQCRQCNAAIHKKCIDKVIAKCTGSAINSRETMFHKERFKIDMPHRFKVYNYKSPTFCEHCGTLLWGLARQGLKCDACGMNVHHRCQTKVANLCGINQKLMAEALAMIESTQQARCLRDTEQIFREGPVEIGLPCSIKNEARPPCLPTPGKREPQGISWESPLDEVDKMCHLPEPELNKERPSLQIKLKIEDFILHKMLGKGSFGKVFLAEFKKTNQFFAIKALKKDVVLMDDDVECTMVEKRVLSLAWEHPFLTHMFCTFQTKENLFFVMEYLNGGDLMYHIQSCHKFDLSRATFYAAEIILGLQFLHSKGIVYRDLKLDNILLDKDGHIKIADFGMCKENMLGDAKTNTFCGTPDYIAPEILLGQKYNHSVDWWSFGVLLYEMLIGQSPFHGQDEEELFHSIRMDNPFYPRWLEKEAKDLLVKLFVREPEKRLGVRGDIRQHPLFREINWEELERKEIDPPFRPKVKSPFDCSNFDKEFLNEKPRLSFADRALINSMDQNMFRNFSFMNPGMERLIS

[5] = molecular target: Protein kinase C theta type (Homo sapiens) (UniProt Q04759); details: at 1 µM
[6] = molecular target: Protein kinase C beta type (Homo sapiens) (UniProt P05771); details: at 0.1 µM
Protein kinase C beta type (Homo sapiens), sequence (P05771 2-671 limits assumed): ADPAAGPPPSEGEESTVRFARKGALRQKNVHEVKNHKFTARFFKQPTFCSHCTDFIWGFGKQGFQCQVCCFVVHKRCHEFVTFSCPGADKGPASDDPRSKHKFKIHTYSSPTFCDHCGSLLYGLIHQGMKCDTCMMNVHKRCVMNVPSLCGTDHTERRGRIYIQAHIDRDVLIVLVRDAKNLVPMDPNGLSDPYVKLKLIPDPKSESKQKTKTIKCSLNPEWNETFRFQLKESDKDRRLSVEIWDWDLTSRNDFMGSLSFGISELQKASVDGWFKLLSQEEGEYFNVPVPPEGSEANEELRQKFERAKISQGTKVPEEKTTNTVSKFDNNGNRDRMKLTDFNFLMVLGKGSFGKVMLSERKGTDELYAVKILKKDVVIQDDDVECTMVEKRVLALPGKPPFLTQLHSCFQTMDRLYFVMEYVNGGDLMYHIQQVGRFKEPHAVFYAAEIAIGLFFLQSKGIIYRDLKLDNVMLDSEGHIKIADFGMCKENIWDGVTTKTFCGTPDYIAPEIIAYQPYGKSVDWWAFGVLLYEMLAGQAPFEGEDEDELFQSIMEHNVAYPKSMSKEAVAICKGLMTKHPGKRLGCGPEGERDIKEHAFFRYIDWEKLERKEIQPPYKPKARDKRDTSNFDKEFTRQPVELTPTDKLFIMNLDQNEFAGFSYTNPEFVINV

[7] = molecular target: Protein kinase C beta type (Homo sapiens) (UniProt P05771); details: at 1 µM
[8] = molecular target: T2, Serine/threonine-protein kinase D1 (Homo sapiens) (UniProt Q15139); details: at 0.1 µM
T2 sequence (whole entry): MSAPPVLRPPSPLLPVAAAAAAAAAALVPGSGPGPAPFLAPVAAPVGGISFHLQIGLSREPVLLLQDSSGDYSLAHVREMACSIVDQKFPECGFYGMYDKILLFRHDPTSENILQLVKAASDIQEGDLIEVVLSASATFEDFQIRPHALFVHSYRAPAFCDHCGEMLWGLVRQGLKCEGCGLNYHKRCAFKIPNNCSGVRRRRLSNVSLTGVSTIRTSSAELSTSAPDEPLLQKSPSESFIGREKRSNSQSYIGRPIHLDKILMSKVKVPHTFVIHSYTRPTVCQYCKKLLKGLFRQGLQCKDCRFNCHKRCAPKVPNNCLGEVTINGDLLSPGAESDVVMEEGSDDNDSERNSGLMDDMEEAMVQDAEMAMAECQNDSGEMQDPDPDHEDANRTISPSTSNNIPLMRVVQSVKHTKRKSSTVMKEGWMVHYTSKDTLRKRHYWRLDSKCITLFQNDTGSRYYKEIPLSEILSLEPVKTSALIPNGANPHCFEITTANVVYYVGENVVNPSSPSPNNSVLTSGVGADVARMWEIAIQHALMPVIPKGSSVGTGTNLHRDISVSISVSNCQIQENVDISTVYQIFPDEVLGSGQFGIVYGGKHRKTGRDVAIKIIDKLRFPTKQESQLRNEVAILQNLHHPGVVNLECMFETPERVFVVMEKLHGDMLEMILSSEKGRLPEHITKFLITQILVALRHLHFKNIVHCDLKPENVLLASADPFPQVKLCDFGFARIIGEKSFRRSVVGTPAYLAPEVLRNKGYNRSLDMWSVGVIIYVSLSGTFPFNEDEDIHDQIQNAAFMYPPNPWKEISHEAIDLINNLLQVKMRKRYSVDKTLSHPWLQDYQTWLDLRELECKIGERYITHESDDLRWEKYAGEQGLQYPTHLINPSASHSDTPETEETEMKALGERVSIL

[9] = molecular target: T2, Serine/threonine-protein kinase D1 (Homo sapiens); details: at 1 µM
[10] = molecular target: T3, Serine/threonine-protein kinase D2 (Homo sapiens) (UniProt Q9BZL6); details: at 0.1 µM
T3 sequence (whole entry): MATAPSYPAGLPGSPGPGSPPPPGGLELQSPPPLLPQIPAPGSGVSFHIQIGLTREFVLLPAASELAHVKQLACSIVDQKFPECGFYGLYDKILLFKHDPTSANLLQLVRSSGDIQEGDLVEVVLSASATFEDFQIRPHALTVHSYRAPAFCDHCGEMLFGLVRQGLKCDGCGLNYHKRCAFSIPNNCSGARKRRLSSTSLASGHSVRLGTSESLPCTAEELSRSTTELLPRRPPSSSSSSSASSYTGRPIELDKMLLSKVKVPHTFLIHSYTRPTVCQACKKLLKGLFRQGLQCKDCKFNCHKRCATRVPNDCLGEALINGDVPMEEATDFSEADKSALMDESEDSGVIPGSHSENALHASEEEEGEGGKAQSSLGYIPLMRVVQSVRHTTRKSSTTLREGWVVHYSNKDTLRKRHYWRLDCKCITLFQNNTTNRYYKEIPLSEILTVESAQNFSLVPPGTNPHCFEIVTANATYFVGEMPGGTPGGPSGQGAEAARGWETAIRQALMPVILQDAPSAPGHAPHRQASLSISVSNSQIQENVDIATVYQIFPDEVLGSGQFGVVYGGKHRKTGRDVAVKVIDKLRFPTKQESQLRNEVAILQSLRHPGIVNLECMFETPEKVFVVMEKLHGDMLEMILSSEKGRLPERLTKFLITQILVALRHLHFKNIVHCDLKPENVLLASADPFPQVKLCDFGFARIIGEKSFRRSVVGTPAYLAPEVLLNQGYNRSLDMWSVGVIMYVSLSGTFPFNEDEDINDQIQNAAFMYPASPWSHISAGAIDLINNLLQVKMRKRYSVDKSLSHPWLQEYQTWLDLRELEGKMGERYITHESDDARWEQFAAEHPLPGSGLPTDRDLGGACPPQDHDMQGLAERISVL

[11] = molecular target: T3, Serine/threonine-protein kinase D2 (Homo sapiens); details: at 1 µM
[12] = molecular target: T4, Serine/threonine-protein kinase D3 (Homo sapiens) (UniProt O94806); details: at 0.1 µM
T4 sequence (whole entry): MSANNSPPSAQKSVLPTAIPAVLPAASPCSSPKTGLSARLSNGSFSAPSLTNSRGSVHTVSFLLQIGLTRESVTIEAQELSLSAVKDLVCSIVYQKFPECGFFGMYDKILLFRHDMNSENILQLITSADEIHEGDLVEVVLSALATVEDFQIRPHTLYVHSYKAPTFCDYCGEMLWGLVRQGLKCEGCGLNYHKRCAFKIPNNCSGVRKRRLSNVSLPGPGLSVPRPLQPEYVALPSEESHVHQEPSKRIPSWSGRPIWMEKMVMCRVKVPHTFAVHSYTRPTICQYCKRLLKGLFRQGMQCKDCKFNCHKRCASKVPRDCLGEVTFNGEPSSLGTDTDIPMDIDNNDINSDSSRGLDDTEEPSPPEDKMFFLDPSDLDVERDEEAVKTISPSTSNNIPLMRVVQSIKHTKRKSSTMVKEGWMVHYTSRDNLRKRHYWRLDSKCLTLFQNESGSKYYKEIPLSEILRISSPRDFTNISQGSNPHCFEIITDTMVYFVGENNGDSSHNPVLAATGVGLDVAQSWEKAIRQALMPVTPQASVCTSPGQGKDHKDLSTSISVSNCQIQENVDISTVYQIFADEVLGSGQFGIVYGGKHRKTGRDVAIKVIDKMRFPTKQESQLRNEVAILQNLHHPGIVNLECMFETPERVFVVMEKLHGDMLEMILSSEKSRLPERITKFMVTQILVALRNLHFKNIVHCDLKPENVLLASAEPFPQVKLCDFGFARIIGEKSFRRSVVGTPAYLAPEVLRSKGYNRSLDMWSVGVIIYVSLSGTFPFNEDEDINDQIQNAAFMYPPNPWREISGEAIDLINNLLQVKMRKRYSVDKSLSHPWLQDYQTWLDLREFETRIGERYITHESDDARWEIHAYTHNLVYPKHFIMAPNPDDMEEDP

[13] = molecular target: T4, Serine/threonine-protein kinase D3 (Homo sapiens); details: at 1 µM
[14] = molecular target: T5, cGMP-dependent protein kinase 1 (Homo sapiens) (UniProt Q13976); details: at 0.1 µM
T5 sequence (whole entry): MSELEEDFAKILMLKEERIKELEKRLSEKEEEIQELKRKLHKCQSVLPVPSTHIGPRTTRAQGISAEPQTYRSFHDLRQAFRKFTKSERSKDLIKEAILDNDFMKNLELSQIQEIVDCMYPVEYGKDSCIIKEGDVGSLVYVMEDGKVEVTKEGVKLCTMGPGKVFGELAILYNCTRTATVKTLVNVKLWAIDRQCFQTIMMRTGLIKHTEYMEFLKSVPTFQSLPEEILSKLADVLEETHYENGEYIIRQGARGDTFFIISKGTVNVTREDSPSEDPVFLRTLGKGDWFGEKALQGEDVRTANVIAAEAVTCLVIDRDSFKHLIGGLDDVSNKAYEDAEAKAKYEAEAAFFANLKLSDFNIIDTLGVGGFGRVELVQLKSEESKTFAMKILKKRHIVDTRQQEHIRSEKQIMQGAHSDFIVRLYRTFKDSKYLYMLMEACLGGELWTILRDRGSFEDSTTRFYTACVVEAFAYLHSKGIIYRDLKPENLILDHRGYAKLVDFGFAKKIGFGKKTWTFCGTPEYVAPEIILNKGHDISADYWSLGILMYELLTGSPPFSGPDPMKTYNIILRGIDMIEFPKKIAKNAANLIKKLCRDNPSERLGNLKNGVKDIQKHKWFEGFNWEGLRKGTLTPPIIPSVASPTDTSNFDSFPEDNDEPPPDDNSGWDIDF

[15] = molecular target: T5, cGMP-dependent protein kinase 1 (Homo sapiens); details: at 1 µM
[16] = molecular target: T6, cGMP-dependent protein kinase 2 (Homo sapiens) (UniProt Q13237); details: at 0.1 µM
T6 sequence (whole entry): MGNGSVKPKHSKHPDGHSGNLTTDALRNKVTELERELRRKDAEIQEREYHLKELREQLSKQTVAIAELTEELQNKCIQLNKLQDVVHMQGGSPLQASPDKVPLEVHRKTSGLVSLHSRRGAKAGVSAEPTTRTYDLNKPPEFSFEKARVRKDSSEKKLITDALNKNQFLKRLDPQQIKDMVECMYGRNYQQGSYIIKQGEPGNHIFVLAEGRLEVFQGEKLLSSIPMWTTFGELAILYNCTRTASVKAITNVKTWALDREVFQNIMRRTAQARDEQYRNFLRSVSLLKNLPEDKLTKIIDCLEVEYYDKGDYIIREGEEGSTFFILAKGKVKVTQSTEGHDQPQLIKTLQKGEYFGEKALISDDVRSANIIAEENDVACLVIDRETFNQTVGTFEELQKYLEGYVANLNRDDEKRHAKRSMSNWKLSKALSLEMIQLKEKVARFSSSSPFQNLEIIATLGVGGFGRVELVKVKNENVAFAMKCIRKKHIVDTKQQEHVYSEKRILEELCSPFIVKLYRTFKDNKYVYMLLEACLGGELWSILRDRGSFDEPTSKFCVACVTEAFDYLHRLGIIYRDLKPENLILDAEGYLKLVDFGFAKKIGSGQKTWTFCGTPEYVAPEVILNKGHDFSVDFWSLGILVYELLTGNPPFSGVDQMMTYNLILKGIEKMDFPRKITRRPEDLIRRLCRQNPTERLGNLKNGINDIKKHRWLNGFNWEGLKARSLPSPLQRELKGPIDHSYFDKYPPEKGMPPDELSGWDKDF

[17] = molecular target: T6, cGMP-dependent protein kinase 2 (Homo sapiens); details: at 1 µM
[18] = molecular target: T7, cAMP-dependent protein kinase catalytic subunit PRKX (Homo sapiens) (UniProt P51817); details: at 0.1 µM
T7 sequence (whole entry): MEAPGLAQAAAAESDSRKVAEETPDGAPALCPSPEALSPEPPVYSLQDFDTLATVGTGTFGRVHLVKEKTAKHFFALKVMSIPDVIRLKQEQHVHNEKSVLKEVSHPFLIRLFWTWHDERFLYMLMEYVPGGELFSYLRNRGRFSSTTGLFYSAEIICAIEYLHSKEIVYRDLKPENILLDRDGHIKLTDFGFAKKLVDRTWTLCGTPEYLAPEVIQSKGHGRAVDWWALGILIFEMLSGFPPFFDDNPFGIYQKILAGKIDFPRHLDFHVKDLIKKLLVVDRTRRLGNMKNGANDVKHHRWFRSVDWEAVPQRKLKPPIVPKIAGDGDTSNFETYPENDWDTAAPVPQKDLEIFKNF

[19] = molecular target: T7, cAMP-dependent protein kinase catalytic subunit PRKX (Homo sapiens); details: at 1 µM
[20] = molecular target: Rho-associated protein kinase 1 (Homo sapiens) (UniProt Q13464); details: at 0.1 µM;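 also: values are mean percent inhibition of ROCK1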
Rho-associated protein kinase 1 (Homo sapiens), sequence (Q13464 2-1354 limits assumed): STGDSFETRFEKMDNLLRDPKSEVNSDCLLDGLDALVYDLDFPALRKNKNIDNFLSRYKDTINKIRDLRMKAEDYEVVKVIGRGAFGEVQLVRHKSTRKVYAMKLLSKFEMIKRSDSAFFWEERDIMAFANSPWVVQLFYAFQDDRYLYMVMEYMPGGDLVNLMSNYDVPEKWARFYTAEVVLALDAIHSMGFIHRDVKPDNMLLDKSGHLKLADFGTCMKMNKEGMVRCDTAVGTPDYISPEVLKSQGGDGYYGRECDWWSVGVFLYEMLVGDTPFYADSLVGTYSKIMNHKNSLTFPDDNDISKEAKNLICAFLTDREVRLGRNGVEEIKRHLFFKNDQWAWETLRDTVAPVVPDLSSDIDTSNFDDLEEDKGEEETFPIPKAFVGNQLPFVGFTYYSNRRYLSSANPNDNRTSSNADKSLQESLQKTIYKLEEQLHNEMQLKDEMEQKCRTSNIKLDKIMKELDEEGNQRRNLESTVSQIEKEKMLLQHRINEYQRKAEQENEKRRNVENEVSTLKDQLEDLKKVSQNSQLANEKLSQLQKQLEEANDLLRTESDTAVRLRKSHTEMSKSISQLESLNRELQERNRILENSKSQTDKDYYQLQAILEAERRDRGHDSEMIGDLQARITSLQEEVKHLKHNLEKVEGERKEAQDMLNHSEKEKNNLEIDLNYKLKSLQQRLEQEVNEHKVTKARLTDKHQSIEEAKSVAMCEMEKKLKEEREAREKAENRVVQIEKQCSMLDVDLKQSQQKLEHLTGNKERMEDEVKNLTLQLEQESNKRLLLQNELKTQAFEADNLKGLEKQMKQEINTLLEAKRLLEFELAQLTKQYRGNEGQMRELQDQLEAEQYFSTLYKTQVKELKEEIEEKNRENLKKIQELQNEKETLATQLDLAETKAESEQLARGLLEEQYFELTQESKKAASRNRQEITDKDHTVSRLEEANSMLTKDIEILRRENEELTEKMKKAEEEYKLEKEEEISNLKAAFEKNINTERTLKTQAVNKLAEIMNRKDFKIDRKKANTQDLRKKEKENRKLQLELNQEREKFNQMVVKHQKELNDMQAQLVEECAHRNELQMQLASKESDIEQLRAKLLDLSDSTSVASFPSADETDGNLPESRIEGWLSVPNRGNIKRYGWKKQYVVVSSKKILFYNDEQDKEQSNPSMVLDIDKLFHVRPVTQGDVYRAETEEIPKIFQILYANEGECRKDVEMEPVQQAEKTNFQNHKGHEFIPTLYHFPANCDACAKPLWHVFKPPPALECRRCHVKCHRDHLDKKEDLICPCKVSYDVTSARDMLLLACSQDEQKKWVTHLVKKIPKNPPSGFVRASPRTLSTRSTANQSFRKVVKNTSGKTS

Row | SMILES | inhibition [1] | inhibition [2] | inhibition [3] | inhibition [4] | inhibition [5] | inhibition [6] | inhibition [7] | inhibition [8] | inhibition [9] | inhibition [10] | inhibition [11] | inhibition [12] | inhibition [13] | inhibition [14] | inhibition [15] | inhibition [16] | inhibition [17] | inhibition [18] | inhibition [19] | inhibition [20]
1 | NS(=O)(=O)c1ccc(-c2cc3ccncc3cc2OCc2ccccc2)cc1 | 4.49% | 0.19% | 0.28% | 1.18% | 2.98% | 0.66% | 1.74% | 2.19% | 2.75% | 2.47% | 4.54% | 2.31% | 2.51% | 0.96% | 4.78% | 1.8% | 3.35% | 0.85% | 1.52% | 0.19%
2 | CC(C)c1ccc2c(c1)NC(=O)/C2=N/Nc1ccc(S(N)(=O)=O)cc1 | -0.76% | -1.39% | -2.44% | -0.41% | -0.44% | -0.24% | 0.73% | 0.07% | 0.8% | -0.15% | -0.41% | -0.27% | -0.32% | -1.53% | 1.06% | -0.39% | -0.18% | 0.2% | -0.32% | -1.01%
3 | Cc1ccc(Nc2ccnc(Nc3cccc(C(N)=O)c3)n2)cc1O | 16.4% | 1.56% | -0.31% | 0.93% | 2.94% | 1.81% | 8.28% | -0.94% | 12.1% | -0.15% | 10.1% | -0.05% | 9.43% | 1.11% | 3.77% | 2.93% | 7.68% | 1.82% | 2.66% | 0.56%
